Source: PubChem (Broad Institute)
Only some compounds are listed: those with a hit (about 0.89% of all), similar ones and a draw of the others.
A1 inhib: inducers of caspase activity in MEF A1-2A-BIM cells, primary screen, A1 inhibitor project, cell-based, CaspaseGlo luminescence; caspase activation, % (no concentration beside the values); caspase-Glo luminescence, 3 h; percent of clofoctol signal, DMSO as zero; 0.51% of 21,000 active;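 active = most replicate scores above 10, or exactly half above 10 with mean activity above 10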;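 note: effector caspase 3 and 7 activity cleaving a DEVD luciferin substrate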
BJeLR viability: BJeLR cell viability loss, primary screen, luminescence, CellTiterGlo ATP; BJeLR fibroblasts viability, 48 h; HRASV12, hTERT and SV40 LT/ST transformed; 0.64% of 30,000 active; viability loss activity score, % (test concentration not listed); in the data active = viability loss activity score above about 50%;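 note: higher score means fewer live cells and less ATP luminescence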
Each line names hits and unclear results; the compound was inactive in the other large screens.

O[C@H]1[C@H]2c3cc4c(cc3CN3CCC(=C[C@@H]1O)[C@H]23)OCO4	BJeLR viability 63
O=C(c1cc(-c2ccc(O)cc2)on1)N1CCN(Cc2ccccc2)CC1	none (no result: A1 inhib)
COc1cc([C@@H]2c3cc4c(cc3[C@H](O)[C@H]3COC(=O)[C@@H]23)OCO4)cc(OC)c1OC	BJeLR viability 93
CCCc1c(C(=O)O)c(O)cc2c1C(=O)c1c(O)cccc1C2=O	none
CC12CC3(C)CC(C)(C1)CC(CN=Cc1ccc(O)cc1)(C2)C3	A1 inhib 13
CCC(C)NC(=O)CSc1cc(=O)n(C)c2ccc(Cl)cc12 (stereo not given)	none (no result: A1 inhib)
Cc1ccc(-n2cc(-c3ccccc3)c3c(N4CCCC4)ncnc32)cc1	none
Cc1ccccc1C(=O)Nc1cccc(-c2cn3ccccc3n2)c1	none
CC(O)(C(=O)Nc1ccc(S(=O)(=O)c2ccccc2)cc1)C(F)(F)F (stereo not given)	none
COc1cc([C@@H]2c3cc4c(cc3[C@H](O)[C@H]3COC(=O)[C@H]23)OCO4)cc(OC)c1OC	BJeLR viability 54
CCCCc1c(C)c(C#N)c2[nH]c3ccccc3n2c1=O	none
Cc1ccc(-c2cn3cccnc3n2)cc1NC(=O)CC(C)(C)C	none (no result: A1 inhib)
C=C1C(C2(C)C=CC(=O)C(C)(C)C2CC(=O)OC)CC[C@@]2(C)[C@H](c3ccoc3)OC(=O)C3OC132 (stereo not given in full)	BJeLR viability 91
COc1ccc(CCNC(=O)c2ccc(C3SCC(=O)N3Cc3ccccc3)cc2)cc1OC (stereo not given)	none (no result: A1 inhib)
C[C@@H]1CCOC(=O)C=CC=CC(=O)O[C@@H]2C[C@H]3O[C@@H]4C=C(C(=O)O)CC[C@]4(COC(=O)[C@H]1O)[C@]2(C)[C@]31CO1	BJeLR viability 71
COc1ccc(N2C(=O)CC(N(C(C)=O)c3ccc(OC)cc3)C2=O)cc1 (stereo not given)	none (no result: A1 inhib)
CC(=O)N1CCc2cc(S(=O)(=O)NC(CC(C)C)C(=O)NCc3ccc(Cl)cc3)ccc21 (stereo not given)	none (no result: A1 inhib)
CCCCCCN(CCCCCC)C(=O)Cc1c(-c2ccc(F)cc2)[nH]c2ccccc12	none
CCc1ccc(NC(=O)c2cnc3sccn3c2=O)cc1	none (no result: A1 inhib)
COC(=O)C(CC(C)C)NC(=O)c1cc(-c2ccccc2)nc2ccccc12 (stereo not given)	none (no result: A1 inhib)
N/C(=N/c1nc2ccccc2s1)NC(=O)c1cccc(Cl)c1	none
CSc1c(-c2ccc(Cl)cc2)[nH]c2ccccc12	A1 inhib 14
O[C@@H]1[C@@H](O)C=C2CCN3Cc4cc5c(cc4[C@H]1C23)OCO5 (stereo not given in full)	none
CCc1c(C)c(C#N)c2[nH]c3ccccc3n2c1=O	BJeLR viability 101
COc1cc2c(c(OC)c1OC)-c1ccc(OC)c(=O)cc1[C@@H](NC(C)=O)CC2	BJeLR viability 60
CC1(C)C(=O)C=C[C@@]2(C)C1C=C[C@]1(C)C2CC[C@@]2(C)[C@H](c3ccoc3)OC(=O)C3OC321 (stereo not given in full)	none
COc1ccc(C(=O)Nc2ccc(-c3cn4ccccc4n3)cc2)cc1	A1 inhib 31
CCOC(=O)c1ccc(NC2CCCc3c2n(C)c2ccc(C)cc32)cc1 (stereo not given)	none (no result: A1 inhib)
Cc1cc(Br)ccc1NCc1ccc2c(c1)OCO2	none
N/N=C1\CCCc2c1[nH]c1ccc(C(=O)NN)cc21	none (no result: A1 inhib)
CCN(CC)c1ccc(/C=C2\CCc3ccccc3C2=O)cc1	none (no result: A1 inhib)
Cn1c(C(=O)O)c(CC(=O)Nc2cnc3ccccc3c2)c2ccccc21	none (no result: A1 inhib)
O=C1OC2(C(=O)c3ccccc3C2=O)C(C(=O)c2ccc(F)cc2)C1=O (stereo not given)	none (no result: A1 inhib)
CCC(C)N1C(=O)C2C(C(=O)Nc3cccc(C)c3)C3C=CC2(O3)C1C(=O)NC1CCCC(C)C1C (stereo not given)	none (no result: A1 inhib)
COc1cc([C@@H]2c3cc4c(cc3[C@@H](O[C@@H]3O[C@@H]5CO[C@@H](C)O[C@H]5[C@H](O)[C@H]3O)[C@H]3COC(=O)[C@H]23)OCO4)cc(OC)c1O	none
CC(C(=O)O)N1C(=O)/C(=C2/C(=O)N(C)c3ccccc32)SC1=S (stereo not given)	none (no result: A1 inhib)
CC(C)CN(CC(C)C)S(=O)(=O)c1ccc(Br)s1	none (no result: A1 inhib)
CC[C@]1(O)C[C@H]2CN(CCc3c([nH]c4ccccc34)[C@@](C(=O)OC)(c3cc4c(cc3OC)N(C=O)[C@H]3[C@@](O)(C(=O)OC)[C@H](OC(C)=O)[C@@]5(CC)C=CCN6CC[C@]43[C@@H]65)C2)C1	BJeLR viability 61
COc1cc(O)cc2c1C(=O)OC(C)C2 (stereo not given)	none
C[C@@H]1C[C@@H]2O[C@H]2/C=C/C=C\C(=O)Cc2c(Cl)c(O)cc(O)c2C(=O)O1	BJeLR viability 81
COc1cc2c(c(OC)c1OC)-c1cc3c(cc1C[C@H]1C(=O)OC[C@@H]1C2)OCO3	none
COc1cccc(/C=C2/NC(=O)N(c3ccccc3)C2=O)c1	none (no result: A1 inhib)
O=C(NC1CCCCC1)N1c2ccccc2CCc2ccccc21	none
CC(NC(=O)c1ccc(CSc2ccccc2)cc1)c1ccccc1 (stereo not given)	none
Cc1cccc(C(=O)OCCSc2nc(C)c3cc(C)c(C)cc3n2)c1	none (no result: A1 inhib)
C/C=C(/C)C(=O)O[C@@H]1c2cc(OC)c(OC)cc2-c2c(ccc(OC)c2OC)C[C@H]2C(=O)OC[C@H]12	none
C=CC1(C)C=C2CCC3C(C)(C)C(O[C@@H]4O[C@@H](CO)[C@H](O)[C@H]4O)CCC3(C)C2CC1O[C@@H]1O[C@H](C)[C@H](O)[C@H](O)[C@H]1O (stereo not given in full)	none
CC1=C(C(=O)Nc2ccccc2)C(c2ccc(C(C)C)cc2)n2c(nc3ccccc32)N1 (stereo not given)	none
O=C(COC(=O)C(Cc1ccccc1)N1C(=O)c2ccccc2C1=O)c1ccc(Br)cc1 (stereo not given)	none (no result: A1 inhib)
Cn1cccc1/C=C1\CCc2ccccc2C1=O	BJeLR viability 73 (no result: A1 inhib)
C[C@H]1CC[C@@H]2[C@@H](C(=O)c3c(O)c([C@]4(O)CC[C@@H](O)[C@H]5O[C@H]54)c[nH]c3=O)[C@@H](C)C=C[C@H]2C1	BJeLR viability 54
COc1cc(CN2c3ccccc3N3CCCCCC32)cc(OC)c1OC (stereo not given)	none (no result: A1 inhib)
CCOc1ccccc1NC(=S)N(Cc1c[nH]c2ccccc12)C(C)C	none (no result: A1 inhib)
COc1cccc(-c2cc(NCc3ccc4c(c3)OCO4)nc(N)n2)c1	BJeLR viability 60
Oc1ccc(/C=N/c2nccs2)cc1	none
O=C1Cc2c([nH]c3ccc([N+](=O)[O-])cc23)-c2ccccc2N1	A1 inhib 10
CC1CC[C@@]2(OC1)O[C@H]1CC3C4CC=C5C[C@@H](O[C@@H]6O[C@H](CO)[C@@H](O[C@@H]7O[C@@H](C)[C@H](O)[C@@H](O)[C@H]7O)[C@H](O)[C@H]6O[C@@H]6O[C@@H](C)[C@H](O)[C@@H](O)[C@H]6O)CC[C@]5(C)C4CC[C@]3(C)[C@@]1(O)[C@@H]2C (stereo not given in full)	BJeLR viability 92
CCCCCC(=O)Cc1cc(O)c(O)c2c1C(=O)Oc1cc(O)c(C(=O)O)c(CCCCC)c1O2	BJeLR viability 99
CC(C)(C)C(=O)Nc1ccc2c(c1)C(=O)C(=O)c1ccccc1-2	BJeLR viability 132
